# Assay outcomes from PubChem.
# In the library only some 7.5% were active in any assay of this set; here they are far more common.
# ELG1 genotoxic: induces genotoxicity in HEK293T cells with luciferase-tagged ELG1. hit rate 1.3% among 330,000. Potency, µM (top dose mostly 46 µM), for the others: at the top dose activity change, positive = activation, most hits filed as activators. HEK293T ELG1-luciferase reporter, luminescence, 16 h; further: % of control where 0% means no effect; nearly all actives have a fitted effect of over 60% in size
#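 After overnight (16 hr) compound treatment at 37 °C, ELG1-luciferase HEK293T cells were lysed with ONE-Glo; luminescence quantified 30 min later at room temperature.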
# Rab9 promoter act: activators of Rab9 promoter | Huh7 Rab9 promoter-luciferase reporter, luminescence, 24 h | hit rate 2.8% among 320,000 | Potency, µM (titrated, usually from 9.22 µM), for inactives: top-dose activation, negative = inhibition, most hits filed as activators | AID 485297; further: % of control where 0% means no effect; nearly all actives have a fitted effect of over 60% in size
#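 Using Huh7 cells stably transfected with Rab9 promoter–luciferase, compounds were incubated 24 h at 37 °C, 5% CO2; luciferase luminescence was read 10 min after reagent addition.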
# Luc counter: blocks Kinase-Glo luciferase, a counter-screen artifact | Kinase-Glo luciferase, ATP luminescence, 8 min | Potency, µM (top dose mostly 38.3 µM), inactives show top-dose activity change, negative = inhibition, usual class: inhibitors | hit rate 0.28% among 200,000 | AID 1379; further: on the % scale 0 is the no-effect control and ±100 the full control effect; nearly all actives have a fitted effect of over 60% in size
#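 Inhibition of Kinase-Glo luciferase light generation was assessed at 10 uM ATP in pH 7.2 imidazole buffer, with luminescence measured after eight minutes at ambient temperature.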
# SMN2 splice up: enhancers of SMN2 splice variant expression; hit rate 2.8% among 210,000; HEK293 SMN2-luciferase splicing reporter, luminescence, 30-36 h; Potency, µM (highest dose often 46.1 µM), for inactives: top-dose activity change, positive = activation, hits mostly activators; further: % of control where 0% means no effect; nearly all actives have a fitted effect of over 55% in size
#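 HEK293 cells carry an SMN2 […]–luciferase reporter in which exon 7 inclusion puts luciferase in frame. Cells were plated 10-12 h before compound addition, then incubated 30-36 h at 37C. ONE-Glo luminescence was read; sodium butyrate at 4.5 mM final served as control.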
# NPC1 promoter act: activators of NPC1 promoter; Huh7 NPC1 promoter luciferase reporter, 24 h; Potency, µM (titrated, usually from 9.22 µM), for the others: at the highest dose activation, most hits filed as activators; hit rate 2.4% among 320,000; AID 485313; further: % of control where 0% means no effect; nearly all actives have a fitted effect of over 60% in size
#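 Stably transfected Huh7 (NPC1 promoter→luciferase), 1500 cells/well in Opti-MEM + 10% FBS, 2 h settle, then compound 24 h at 37 °C. Luminescence after 10 min with Amplite reagent.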
# FLuc counter: inhibits or activates purified firefly luciferase, miR-21 counter-screen. purified FLuc, Km substrates, luminescence inhibition. hit rate 6.9% among 360,000. P08659. AID 588342. Potency, µM (top dose mostly 57.5 µM), inactives show at the highest dose activity change, negative = inhibition, actives largely listed as inhibitors;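 further: plate controls were vehicle for no effect and reference inhibitor for full effect; nearly all actives have a fitted effect of over 55% in size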
# Target sequence (P08659 whole entry, looked up): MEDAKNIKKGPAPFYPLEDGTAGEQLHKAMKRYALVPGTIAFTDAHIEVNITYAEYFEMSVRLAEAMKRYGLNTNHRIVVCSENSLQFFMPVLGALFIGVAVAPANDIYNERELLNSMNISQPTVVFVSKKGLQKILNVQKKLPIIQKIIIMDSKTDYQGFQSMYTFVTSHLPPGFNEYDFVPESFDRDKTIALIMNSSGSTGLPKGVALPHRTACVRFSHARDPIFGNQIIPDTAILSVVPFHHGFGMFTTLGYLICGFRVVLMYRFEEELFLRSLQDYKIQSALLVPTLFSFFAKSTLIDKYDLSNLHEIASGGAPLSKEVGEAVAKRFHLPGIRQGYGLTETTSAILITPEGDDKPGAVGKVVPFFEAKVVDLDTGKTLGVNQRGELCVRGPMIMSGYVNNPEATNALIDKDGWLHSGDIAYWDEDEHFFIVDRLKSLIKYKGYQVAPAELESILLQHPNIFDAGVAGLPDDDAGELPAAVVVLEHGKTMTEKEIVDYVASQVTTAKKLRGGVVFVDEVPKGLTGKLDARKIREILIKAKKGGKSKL
#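 Biochemical qHTS of compounds, final roughly 60 µM downward over six points, against 10 nM purified firefly luciferase using Km concentrations of substrates (10 uM D-luciferin, 10 uM ATP) in Tris acetate pH 7.5 buffer; luminescence output.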
# * hit, by the source's call; ? = inconclusive; nt = no result given; [ ] = dose if it differs, or a comment. The call rests on the fitted dose curve; in most records, active means well fitted curve in the direction sought with a large enough effect; inconclusive means small, poorly fitted or top-dose-only effect, or another doubt; inactive means no such curve, though single readings can be large; an effect the other way counts as inactive or inconclusive. Potency means the concentration at half of the fitted maximal effect.
SMILES,ELG1 genotoxic,Rab9 promoter act,Luc counter,SMN2 splice up,NPC1 promoter act,FLuc counter
C[C@@H](C(=O)Nc1ccc2ccccc2c1)[C@@H]1C[C@@]1(C)[C@@H](NC(=O)c1ccncc1Cl)c1ccccc1,nt,nt,1.6%,-14.9%,nt,nt
Cc1ccc(-c2csc(NC(=O)/C=C/c3ccco3)c2C(=O)O)cc1,?,1.78µM*,-13.0%,11.2µM*,3.16µM*,6.01µM*
COc1ccccc1/C=C/C=N/Nc1cccc(C(=O)O)c1,0.651µM*,0.126µM*,nt,nt,0.112µM*,0.536µM*
CCC1CCCCN1C(=O)COc1ccc2c3c(c(=O)oc2c1)CCC3 (stereo not drawn),0.7%,-2.5%,nt,nt,-2.9%,nt
CCCN(C(=O)c1ccco1)c1nnc(-c2ccccc2C)s1,?,?,-3.2%,nt,21.3%,12µM*
Cc1ccc(C(=O)O/N=C/c2c(C)nn(C)c2Cl)cc1,-2.5%,-5.6%,0.6%,-0.7%,-0.6%,10.7µM*
CC1(OC(=O)c2cccs2)C(=O)C=C2C=C3CCCN3C=C2C1=O (stereo not drawn),2.4%,-2.0%,-2.3%[7.66 µM],2.8%[9.22 µM],0.4%,4.2%
CCOC(=O)c1c(C)[nH]c(C(=O)COC(=O)C2CC2C)c1C (stereo not drawn),2.59µM*,3.16µM*,-2.1%,?,3.55µM*,3.38µM*
Cc1oc(C(=O)O)cc1COc1ccc2c3c(c(=O)oc2c1)CCC3,?,3.8%,0.1%,-0.6%,12.2%,?
O=C(NNC(=O)c1cccc2ccccc12)c1ccc2c(c1)OCO2,18.2%,?,nt,nt,27.1%,?
COc1cccc(/C=N/n2c(C3CCCCC3)n[nH]c2=S)c1,-13.1%,0.0%,nt,nt,-1.5%,-3.3%
O=C(Nc1ccc2nc(-c3cccnc3)[nH]c2c1)c1ccccc1F,8.2%,8.1%,-1.1%,0.2%,1.3%,15.1µM*
O=C(O)c1cc(-c2c[nH]c3ccccc23)nc2cc3ccccc3cc12,17.4%,25.3%,nt,nt,27.5%,0.675µM*
CCN(CC)c1ccc(S(=O)(=O)N(CC)CC)cc1NC(=O)c1cccnc1,-12.0%,-2.9%,2.3%,7.3%,-0.4%,-0.8%
Cc1cc(/C(N)=N/OC(=O)c2ccccc2Cl)no1,?,0.501µM*,nt,nt,1.12µM*,1.69µM*
Cc1cc(NC(=O)c2ccc(-c3ccccc3F)o2)no1,?,4.47µM*,-0.6%,12.6µM*,3.55µM*,15.1µM*
COc1cc(Cl)ccc1OCc1cc(C(=O)N(C)CCc2cnn(C)c2)no1,7.0%[9.26 µM],?,nt,nt,?,12µM*
CCOC(=O)NC(=O)/C(C#N)=C\Nc1ccc(Cl)cc1Cl,16.1%,?,-1.5%,-8.1%,-22.6%,13.5µM*
COc1ccc(/C=N/Nc2ccc(C(=O)O)cc2)cc1OC,?,0.316µM*,nt,nt,0.316µM*,1.35µM*
Cc1ccc(NC(=O)C(C)C(=O)Nc2ccc(C)cc2)cc1,0.2%,-0.3%,2.8%,-14.5%,-2.8%,-0.4%
O=C(O)C/C(=C\c1cccc(NC(=O)c2ccccc2Cl)c1)c1nc2ccccc2s1,4.3%,2.1%,nt,nt,-1.7%,?
COc1ccc(C2=CC(=O)CC(C)(C)C2)cc1,7.1%,16.9%,nt,nt,1.2%,-22.0%
Cc1nc(-c2ccc3c(c2)OCCCO3)cs1,?,1.58µM*,nt,nt,1.78µM*,7.57µM*
O=[N+]([O-])c1ccc(CSc2nc3ccccc3[nH]2)cc1,?,2.24µM*,-6.1%,15.8µM*,3.98µM*,6.01µM*
CCOc1ccc2nc(SCC(=O)Nc3cc(C)on3)c(C)cc2c1,0.9%,2.9%,nt,nt,-6.0%,4.3%
Cc1nc(C)c(-c2csc(NCc3ccco3)n2)s1,12.6µM*,?,-3.4%,?,29.2%,15.1µM*
CCOc1ccc(-c2cc(CCCC(=O)NCCC(C)C)no2)cc1,4.2%,25.4%,-0.1%,-11.9%,16.8%,6.01µM*
CCC(=O)NC1=C(NC(C)c2ccccc2)C(=O)c2ccccc2C1=O (stereo not drawn),-2.9%,-1.1%,-1.0%,-11.8%,3.3%,-3.3%
Cc1ccc(C(=O)O/N=C(\N)c2nonc2N)cc1,?,10.8%,11.2µM*,18.1%,3.0%,0.477µM*
